# SENP8 block-1 = human SENP8 protease inhibitors, primary screen, biochemical, fluorescence, Nedd8 protein substrate, uHTS. recombinant SENP8. Sentrin-specific protease 8 (Homo sapiens), Q96LD8. inhibition, % at 20 µM. 360,000 tested, 0.64% active; in the data active means inhibition mostly above about 40%, no sharp cut-off; inactive means mostly below about 27%
# SENP8 block-2 = SENP8 protease inhibitors, primary screen, biochemical, luminescence; purified SENP8, Z-RLRGG-aminoluciferin cleavage; Sentrin-specific protease 8 (Homo sapiens), Q96LD8; 330,000 tested, 1.2% active; inhibition, % at 10 µM; AID 2540, 2010; in the data active means inhibition above about 50%
# SENP7 block = SENP7 protease inhibitors, primary screen, biochemical, luminescence, uHTS; recombinant SENP7, Z-RLRGG-aminoluciferin luminescence, 40 min; 330,000 tested, 1.5% active; AID 434973, 2010; inhibition, % at 5 µM;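 active means inhibition above about 50% at the single test dose, limit read from the data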;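 further: plate controls were DMSO with enzyme for no effect and no enzyme buffer wells for full effect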
# Platelet DG rel = inhibitors of platelet dense granule secretion, primary screen, cell-based, MLPCN, human platelets. 300,000 tested, 0.22% active. inhibition, %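 (compounds screened at 7.5 µM in platelet-rich plasma)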. AID 1663, 2009. human platelet-rich plasma, SFLLRN dense granule ATP release, luminescence;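 active means mean replicate score, as percent of positive control, at or above 50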
# SENP6 inh = SENP6 protease inhibitors, primary screen, biochemical, luminescence, uHTS; Recombinant SENP6 catalytic domain, aminoluciferin luminescence; inhibition, % at 10 µM; 330,000 tested, 1.8% active; AID 2599, 2010;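 active means inhibition above about 50% at the single tested dose, limit read from the data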;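 further: plate controls were DMSO wells with enzyme for no effect and DMSO wells lacking enzyme for full effect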
# Target sequence (Q9GZR1 628-1112 limits assumed): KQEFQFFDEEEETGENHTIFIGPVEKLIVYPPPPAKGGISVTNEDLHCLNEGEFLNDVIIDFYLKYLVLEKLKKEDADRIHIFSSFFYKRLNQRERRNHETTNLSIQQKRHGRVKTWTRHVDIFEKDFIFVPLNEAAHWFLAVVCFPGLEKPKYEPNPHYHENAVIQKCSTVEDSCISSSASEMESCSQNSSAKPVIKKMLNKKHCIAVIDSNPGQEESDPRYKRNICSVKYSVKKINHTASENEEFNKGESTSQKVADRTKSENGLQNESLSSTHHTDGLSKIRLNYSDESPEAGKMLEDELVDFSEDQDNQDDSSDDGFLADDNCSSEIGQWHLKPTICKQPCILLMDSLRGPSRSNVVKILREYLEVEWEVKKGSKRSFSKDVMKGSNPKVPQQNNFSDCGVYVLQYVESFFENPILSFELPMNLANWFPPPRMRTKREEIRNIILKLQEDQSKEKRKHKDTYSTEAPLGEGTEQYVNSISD
# SENP8 confirm = SENP8 protease inhibitors, retest, confirmation, biochemical, luminescence, single concentration; 6,200 tested, 40% active; inhibition, % at 12.5 µM; Recombinant SENP8, Z-RLRGG-aminoluciferin luminescence, 60 min; shares compounds with SENP7 block; AID 488912, 2010;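 active means mean inhibition across replicates above about 50%, limit read from the data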
# SENP6 conf = SENP6 protease inhibitors, confirmation, biochemical, luminescence, single concentration; AID 488915, 2010; 6,200 tested, 58% active; shares compounds with SENP7 block; inhibition, % at 12.5 µM; recombinant SENP6, Z-RLRGG-aminoluciferin luminescence
# SENP7 confirm = SENP7 protease inhibitors, retest, confirmation, biochemical, luminescence, single concentration | shares compounds with SENP7 block | recombinant SENP7, Z-RLRGG-aminoluciferin luminescence, 40 min | inhibition, % at 12.5 µM | 6,200 tested, 69% active | AID 488917, 2010
# Casp3 SENP sel = caspase-3 protease inhibitors, confirmation, selectivity assay for SENP inhibitor project, biochemical, single concentration. 6,200 tested, 60% active. inhibition, % at 12.5 µM. purified caspase-3, Z-DEVD-aminoluciferin luminescence, 60 min. shares compounds with SENP7 block;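 active means mean inhibition above about 50%, limit read from the data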;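 further: plate controls were enzyme with DMSO for no effect and wells without caspase-3 for full effect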
# SENP luc ctr = luminescence interference (SENP counter-screen). 6,200 tested, 39% active. Pre-incubated SENP8/Z-RLRGG-aminoluciferin, luciferase luminescence interference. shares compounds with SENP7 block. inhibition, % at 12.5 µM;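 active means mean inhibition above about 50% when retested at one dose, limit read from the data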;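 further: plate controls were DMSO wells with completed reaction for no effect and substrate without enzyme for full effect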
# * hit, by the source's call; i = inactive; . = no result shown. Only some compounds are listed: those with a hit (about 2.4% of all), similar ones and a draw of the others.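 How the source made its calls, unless noted: active means mean inhibition above about 50% in the one-dose retest (limit read from the data); inactive means the rest.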
SMILES,SENP8 block-1,SENP8 block-2,SENP7 block,Platelet DG rel,SENP6 inh,SENP8 confirm,SENP6 conf,SENP7 confirm,Casp3 SENP sel,SENP luc ctr
CC(=Nc1ccccc1)C1=C(O)COC1=O,10,1,2,0,-18,.,.,.,.,.
Cc1cc(C)nc(N/N=C/c2sccc2C)n1,2,5,5,9,-15,.,.,.,.,.
CC(NC(=O)c1cc([N+](=O)[O-])cc([N+](=O)[O-])c1)C1CC2CCC1C2 (configuration not stated),16,-6,-2,2,-13,.,.,.,.,.
COc1ccc(/C=C/C(=O)c2ccc(O)cc2)cc1,35,90*,74*,11,91*,65*,48,64*,49,83*
Nc1ccc2nc(-c3ccc(Cl)cc3)[nH]c2c1,-433,66*,63*,6,75*,80*,81*,54*,45,81*
COc1cc2c(cc1OC)CC(C(=O)NCc1ccccc1)NC2 (configuration not stated),3,15,-1,-2,-19,.,.,.,.,.
COc1ccc2nc(NC(=O)c3ccc(F)cc3)sc2c1,-237,25,90*,3,64*,8,37,32,25,-1
c1ccc(-c2cnc(-c3ccccn3)nn2)cc1,16,41,60*,20,61*,45,44,82*,77*,54*
O=C1c2ccccc2C(=O)c2c(O)c(O)cc(O)c21,18,10,6,.,14,.,.,.,.,.
COc1ccc(OC(=O)c2cc3ccccc3o2)cc1,14,-54,71*,3,61*,12,29,89*,35,20
C=CCNc1nc(-c2ccc(Cl)cc2)cs1,34,80*,75*,-14,91*,44,90*,100*,75*,91*
COc1ccc(-c2cn(CCC(=O)O)c(C)n2)cc1,9,81*,25,.,85*,-8,85*,94*,27,40
Cc1cc(Cl)ccc1OCC(=O)OCC(=O)N1CCC(C(N)=O)CC1,18,5,3,.,-5,.,.,.,.,.
CC(C)N1C(=O)CCN(C=O)c2ccccc21,16,1,-14,1,7,.,.,.,.,.
O=c1cc(-c2ccc(F)cc2)oc2ccccc12,19,-1,8,8,16,.,.,.,.,.
O=C(Nc1c(C(=O)Nc2cccc(F)c2)oc2ccccc12)c1ccc2c(c1)OCO2,-138,-5,-4,1,3,.,.,.,.,.
Cc1ccsc1C(=O)OCC(=O)Nc1sccc1C(N)=O,-1,48,67*,5,38,56*,58*,79*,67*,24
O=C(O)c1cccc(NC(=O)c2cccc(S(=O)(=O)N3CCc4ccccc43)c2)c1,4,22,0,-5,54*,41,37,70*,3,43
COc1ccccc1C(=O)NC(=O)Cn1nc(C)c([N+](=O)[O-])c1C,20,-2,-9,2,-7,.,.,.,.,.
COc1ccc(C(CNC(=O)c2cccc(S(=O)(=O)NCc3ccccc3)c2)N2CCOCC2)cc1 (configuration not stated),2,11,-1,8,-6,.,.,.,.,.
Cc1cc(C)cc(N=C2NC(=O)/C(=C/c3cccs3)S2)c1,22,-4,4,4,5,.,.,.,.,.
Cc1cc(=O)[nH]c(SCC(=O)N(CCC#N)c2ccccc2)c1C#N,8,-3,-4,3,-11,.,.,.,.,.
COc1cc(/C=C2/SC(=S)N(Cc3ccccc3)C2=O)ccc1O,29,0,4,12,49,.,.,.,.,.
CCN(CC)CCNC(=S)NC(=O)c1cn(-c2ccccc2)nc1-c1ccc(OC)cc1,-4,-5,-5,-11,-4,.,.,.,.,.
Cc1ccc(-n2c(C)nc3ccsc3c2=O)cc1,20,4,-1,-2,7,.,.,.,.,.
SMILES,SENP8 block-1,SENP8 block-2,SENP7 block,Platelet DG rel,SENP6 inh,SENP8 confirm,SENP6 conf,SENP7 confirm,Casp3 SENP sel,SENP luc ctr
CN(C)c1ccc(/C=C/c2nc3ccccc3c(=O)n2CCO)cc1,-8,-12,-9,-3,-23,.,.,.,.,.
O=c1c2cc(Br)ccc2nc(-c2ccccc2)n1O,-3,48,-3,5,62*,65*,61*,84*,61*,72*
Fc1cccc2sc(Nc3nnc(-c4ccccc4)o3)nc12,-315,63*,45,10,85*,8,7,1,60*,3
CC1=NN(c2ccccc2)C(=O)/C1=C/c1c(O)n(-c2ccc(F)c(Cl)c2)[nH]c1=O,.,78*,-6,17,84*,5,66*,59*,4,55*
O=c1[nH]c2ccccc2nc1/C=C/c1ccc(Cl)cc1,-377,-1,72*,-3,-10,1,2,2,4,2
Cc1cc(C=C2C(=O)c3ccccc3C2=O)c(C)n1C,18,56*,3,-7,66*,10,37,72*,37,7
O=C(Nc1cccnc1Cl)c1cc2ccccc2o1,14,50,63*,-1,70*,60*,61*,89*,81*,72*
Cc1ccc(O)c(N/C=C/C(=O)c2ccc(F)cc2)c1,-40,80*,68*,6,82*,61*,80*,95*,67*,22
O=C(Nc1ccccc1)C(=O)Nc1cccnc1,26,69*,86*,27,76*,2,26,67*,73*,8
O=C(c1ccc(-c2ccc([N+](=O)[O-])cc2)o1)N1CCN(S(=O)(=O)c2cccs2)CC1,-46,6,2,.,-4,.,.,.,.,.
O=C(/C=C/Nc1ccc(F)cc1Br)c1ccccc1,-83,94*,100*,52*,96*,31,43,36,75*,29
O=C(CCC(=O)N(CC(=O)NC1CCCC1)Cc1ccc(F)cc1)Nc1nccs1,4,6,2,-4,-23,.,.,.,.,.
COC(=O)c1nc(NC(=S)NC(=O)c2cccs2)sc1C,1,17,27,3,15,.,.,.,.,.
CCOC(CCNC(=O)c1cn(CCOC)c(=O)c2c1c1ccccc1n2C)OCC,-304,6,-2,13,-5,.,.,.,.,.
